Compound activity deposited in PubChem BioAssay by several laboratories.
HSF-1 act = increases HSF-1 driven luciferase reporter signal | activation, % at 9 µM | AID 504408 | NIH3T3-HGL HSF-1 luciferase reporter, MG132, 8 h; 100% = twice DMSO control signal | 300,000 tested, 1.7% active;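 active = mean replicate activation of at least 50% with a set share of replicates each reaching 50%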;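 note: 0% = median of the neutral control wells and 100% = twice that signal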
SMARCA2 activ = increases SMARCA2 function in MMTV reporter cells; activation, % at 9.1 µM; MG213 cells, MMTV-luciferase reporter, dexamethasone, overnight; 370,000 tested, 1% active; in the data active = activation above about 7.8%;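 note: 0% = vehicle wells and 100% = reference activator wells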
Wnt bcat act = activators of Wnt/beta-catenin signaling; 300,000 tested, 1.2% active; Wnt/beta-catenin reporter cell assay, activator, plate reader; activation, % at 9.35 µM; in the data active = activation above about 30%, passing the limit was not always enough;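 note: 0% = neutral control wells and 100% = positive control wells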
HSF1 inhib = HSF1 inhibition; NIH3T3-HGL HSE-luciferase, MG132-induced, luminescence 8 h; hits give low values; activity change, negative = inhibition, % at 7.5 µM (by protocol); 300,000 tested, 0.77% active; AID 2098;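 active = more than half of replicate wells show activity change below -50%, luminescence cut by over half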;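 note: luciferase reports HSF-1 transcriptional activity via heat shock element; 0% = median of DMSO wells and -100% = zero luminescence signal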
esBAF inh = SWI/SNF esBAF complex inhibition; mouse ES cells, Bmi1-luciferase knock-in reporter, 24 h; 100% = twice the neutral-well signal; reporter increase, % at 12.5 µM; 350,000 tested, 2% active; in the data active = activation above about 40%;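 note: 0% = median of the plate's neutral control wells and 100% = double that signal; a rise in the Bmi1 reporter signal indicates esBAF inhibition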
MITF TRPM1 HTS = increases MITF-driven TRPM1 promoter luciferase signal | AID 588334 | SK-MEL-5 TRPM1-promoter luciferase, 24 h; % of positive control, neutral wells = 0 | activation, % at 12.5 µM | 300,000 tested, 0.75% active;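 active = mean activation of at least 80% with every replicate also reaching 80%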;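 note: 0% = neutral control wells and 100% = parthenolide positive control wells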
SMARCA2 act conf = SMARCA2 activation, confirmation screen. shares compounds with SMARCA2 activ. MG213 cells, MMTV-luciferase with dexamethasone, luminescence, overnight; MG213 cells expressing E1A, Rb sequestered; DMSO wells 0%, reference activator 100%. activation, % at 9.1 µM. 3,500 tested, 30% active. AID 652260;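 active = activation above its plate's cutoff, the mean activation of tested wells plus 3 SD, cut at about 7.9% in these data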
GAL4-VP16 Luc = activates GAL4-VP16 luciferase, flagging SMARCA2 activator hits. shares compounds with SMARCA2 activ. HEK293 GAL4-VP16 pG5luc reporter, luciferase luminescence; scaled: DMSO wells 0%, SAHA wells 100%. activation, % at 9.1 µM. 3,500 tested, 41% active. AID 686939;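 active = activation above the solvent-only control well mean plus 3 SD, averaged across control plates, cut at about 5.2% in these data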
Starred values were filed as active, the others as inactive; . = no result shown. Sampled rows, rich in hits. Any-hit rate of the full collection: about 4.3%.

SMILES | HSF-1 act | SMARCA2 activ | Wnt bcat act | HSF1 inhib | esBAF inh | MITF TRPM1 HTS | SMARCA2 act conf | GAL4-VP16 Luc
CCOC(=O)c1c(C)n(-c2ccc(C)cc2)c2c(C(C(C)=O)C(=O)O)c(Br)c(O)c(O)c12 (centres undefined) | -1 | -2 | . | 11 | 3 | . | . | .
CCCn1c(NC(=O)c2ccccc2)nc2ccccc21 | 6 | -2 | . | 0 | 4 | -6 | . | .
COc1cccc(-c2cc(NC=O)c3ncc(-c4cccc(C(=O)N(C)C)c4)n3c2)c1 | . | -3 | -6 | . | -2 | . | . | .
Cc1noc(C)c1NC(=O)Nc1ccc2c(c1)C(=O)N([C@H](C)CO)C[C@@H](C)[C@H](CN(C)C(=O)Nc1ccc(F)cc1)OCCCC[C@@H](C)O2 | . | . | . | . | -2 | . | . | .
Cc1cnc(C(=O)Nc2ccc(C(=O)N3CCCCC3)cc2)cn1 | 8 | 2 | 1 | -4 | -5 | -2 | . | .
CC(C)CNC(=O)CSc1nc(-c2cccs2)cc(C(F)(F)F)n1 | 11 | -2 | -6 | -4 | . | 5 | . | .
O=C(NCc1ccccc1Cl)c1cc(=O)[nH]c2ccccc12 | -4 | 8.4* | 5 | -1 | -1 | -5 | 3 | 1
Cc1nn(-c2ccccc2)c(Cl)c1/C=N/Nc1ccc(Cl)c(C(=O)O)c1 | -53 | 8.9* | 8 | -43 | . | -53 | 9.4* | 14*
CN1C(c2ccc(F)cc2)=CS/C1=C(/C#N)c1nnc(N2CCOCC2)n1-c1ccccc1 | -4 | 0 | -1 | 4 | . | 16 | . | .
O=C(NN=C1CCCCCC1)c1ccc2c(c1)OCO2 | -11 | 10* | -7 | -1 | 54* | 19 | 3 | 4
COc1cccc(S(=O)(=O)Nc2ccc3c(c2)OC[C@@H](C)N(Cc2ccccc2F)C[C@@H](C)[C@H](OC)CN(C)C3=O)c1 | . | . | . | . | 9 | . | . | .
CC(C)[C@H](NC(=O)OC(C)(C)C)c1nnc(S(=O)(=O)Cc2c(F)cccc2Cl)o1 | 46 | -12 | -3 | 37 | 26 | -98 | . | .
COc1ccc2c(c1)CCc1c(C(=O)NCc3cccnc3)noc1-2 | 10 | 10* | 14 | 4 | 19 | 38 | 0 | 6.4*
COc1ccc(CCNc2nc3ccccc3n3nnnc23)cc1OC | 6 | 18* | 11 | 0 | 26 | . | 4 | 2
C[C@H](NC(=O)C[C@H]1C[C@@H]2c3cc(NC(=O)C4CCOCC4)ccc3O[C@@H]2[C@@H](CO)O1)c1ccccc1 | . | . | . | . | -2 | . | . | .
COc1ccccc1C(=O)OCCc1ccccc1 | . | 11* | -2 | . | 78* | 141* | 7 | 6.5*
COc1nc(N=C(N)N)nc2ccc(C)cc12 | 13 | 8.8* | -2 | 5 | . | . | 43* | 2
C/C=C/c1ccc([C@H]2[C@H](CO)N(C(=O)CC)[C@H]2CNC(=O)CC2CC2)cc1 | . | . | . | . | 2 | . | . | .
Cc1ccc(S(=O)(=O)Nc2ccc3c(c2)C(=O)N([C@H](C)CO)C[C@@H](C)[C@@H](CN(C)C(=O)CCC(F)(F)F)OCCCC[C@H](C)O3)cc1 | . | . | . | . | 3 | . | . | .
C[C@H]1CN([C@@H](C)CO)C(=O)c2cccc(NC(=O)c3nc4ccccc4s3)c2O[C@@H]1CN(C)S(=O)(=O)c1cn(C)cn1 | . | . | . | . | -5 | . | . | .
CCOC(=O)C1(C(F)(F)F)N=C(C(F)(F)F)Nc2ccccc21 (centres undefined) | -2 | 9.8* | -2 | 2 | 4 | 8 | -1 | 0
COc1ccc(-c2cc(-c3ccccc3O)[nH]n2)cc1OC | 106* | 13* | . | 67 | 87* | . | 18* | 14*
COc1ccc(Nc2nc(N)nc(CSc3nccn3C)n2)cc1 | 55* | 8.7* | 56* | 9 | . | 6 | 6 | 8.2*
O=C(O)C1=C[C@@H](c2ccc(C(F)(F)F)cc2)C[C@@H](OCCCCO)O1 | -10 | 1 | -2 | 3 | 1 | 2 | . | .
O=C(C[C@@H]1CC[C@H]2[C@@H](COC[C@@H](O)CN2Cc2ccc(Oc3ccccc3)cc2)O1)N1CCCCC1 | . | . | . | . | 14 | . | . | .
CS(=O)(=O)Nc1ccc2c(c1)[C@H]1C[C@@H](CC(=O)NCC3CC3)O[C@@H](CO)[C@H]1O2 | . | . | . | . | 5 | . | . | .
O=C(NCc1ccccc1F)c1cc(=O)[nH]c2ccccc12 | 3 | -4 | -2 | 2 | 4 | 3 | . | .
COc1cc(/C=C2\CC/C(=C\c3cc(OC)c(O)c(OC)c3)C2=O)cc(OC)c1O | . | 11* | 11 | . | . | -64 | 34* | 3
CC(C)NC(=O)Nc1cccc2c1O[C@@H](CN(C)Cc1ccncc1)[C@@H](C)CN([C@@H](C)CO)C2=O | . | . | . | . | -2 | . | . | .
